The record followed here is PubChem BioAssay (Tox21).

A short description of experiment [1]: qHTS assay to identify small molecule agonists of the vitamin D receptor (VDR) signaling pathway - cell viability counter screen (AID 743224). Further: nearly all actives have a fitted effect of over 50% in size. Further: potency means the concentration at half of the fitted maximal effect. In a few lines:
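Viability is measured in the same wells as the VDR-bla reporter assay: after 16 h compound treatment and 2 h substrate loading, CellTiter-Glo is added and luminescence read 30 min later.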
A general note: qHTS replaces the single test concentration by a dilution series.

Experiment [2] is described as follows: qHTS assay to identify small molecule agonists of the NFkB signaling pathway (AID 1159509; active means well fitted curve in the direction sought with a large enough effect in the signal ratio in the repeat runs, not every such curve was filed as active; the % refers to the signal ratio; further: series mostly up to about 61 µM). In a few lines: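 NFkB-bla ME-180 cells with a beta-lactamase reporter under an NF-kB response element were plated overnight, treated with compounds in DMSO for 5 hr at 37 C, then loaded with FRET substrate for 1.5 hr at room temperature.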
The nature of experiment [3]: qHTS assay to identify small molecule agonists of the NFkB signaling pathway - cell viability counter screen (AID 1159515; calls by dose curve; further: series mostly up to about 61 µM; nearly all actives have a fitted effect of over 55% in size). In a few lines:
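Multiplexed viability readout: after the 5 hr compound exposure and 1.5 hr FRET substrate step, CellTiter-Glo reagent went into the same NFkB-bla ME-180 wells; ATP luminescence was measured after 30 min at room temperature.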

Experiment [4] can be described thus: qHTS assay to identify small molecule agonists of the endoplasmic reticulum stress response signaling pathway (AID 1159516; active means well fitted activation curve with a large enough effect in the signal ratio in the repeat runs, not every such curve was filed as active; the % refers to the signal ratio). In a few lines: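 Tox21 10K library screened in quantitative HTS format on ESRE-bla HeLa cells, a beta-lactamase reporter under ER stress response element control; 5 hr treatment, FRET read.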
Experiment [5] in a line: qHTS assay to identify small molecule agonists of the endoplasmic reticulum stress response signaling pathway - cell viability counter screen (AID 1159517; calls by dose curve; further: series mostly up to about 61 µM; nearly all actives have a fitted effect of over 50% in size). In a few lines:
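Luminescence readout: CellTiter-Glo, 30 min RT, same wells as the ESRE-bla reporter read. HeLa ESRE-bla, 1,500 cells/well, o/n 37 C; cpd 5 hr 37 C/5% CO2.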

Experiment [6] deals with Nuclear receptor ROR-gamma (Homo sapiens) (UniProt P51449). Nature of the experiment: qHTS assay to identify small molecule antagonists of the retinoid-related orphan receptor gamma (ROR-gamma) signaling pathway (AID 1159521; further: nearly all actives have a fitted effect of over 50% in size; further: potency means the concentration at half of the fitted maximal effect). In a few lines: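 Inducible-expression reporter assay: doxycycline (1 uM final) switched on RORγ in CHO cells bearing a ROR response element-luciferase construct, with test compounds present from 2 h beforehand. Decreased luminescence after 16 h defined antagonist activity.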

The nature of experiment [7]: qHTS assay to identify small molecule agonists of the AP-1 signaling pathway - cell viability counter screen (AID 1159525; calls by dose curve; further: nearly all actives have a fitted effect of over 55% in size). In a few lines: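 ME-180 AP-1-bla, 2500 cells/well, Opti-MEM + 0.5% dialyzed FBS; overnight 37 °C; cpd 15-pt titration, 5 h 37 °C; CellTiter-Glo 30 min RT; luminescence read; normalised to TOAB and DMSO controls.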
The nature of experiment [8]: qHTS assay to identify small molecule agonists of the AP-1 signaling pathway (AID 1159526; calls by dose curve).
Experiment [9] can be described thus: qHTS assay to identify small molecule antagonists of the retinoid acid receptor (RAR) signaling pathway - cell viability counter screen (AID 1159551). Further: nearly all actives have a fitted effect of over 35% in size. In a few lines:
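Cytotoxicity counter screen in C3RL4 cells: 6 h compound exposure with 1 uM retinol (final), viability from cellular ATP by luminescence.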

The nature of experiment [10]: qHTS assay to identify small molecule antagonists of the retinoic acid receptor (RAR) signaling pathway (AID 1159552; further: nearly all actives have a fitted effect of over 50% in size). In a few lines: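 Antagonism of retinol-induced RARE reporter activity was measured in C3RL4 cells. Exposure to compounds and 1 uM final retinol lasted 6 hr at 37 C, with luminescence as endpoint.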
Experiment [11] is described as follows: qHTS assay to identify small molecule agonists of the retinoic acid receptor (RAR) signaling pathway (AID 1159553). In a few lines: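 Agonist activity was scored in C3RL4 cells bearing a retinoic acid response element luciferase construct. Cells were treated with compounds for 6 hr at 37 C, and luciferase signal was measured as luminescence.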
Experiment [12] in a line: qHTS assay to identify small molecule antagonists of the vitamin D receptor (VDR) signaling pathway - cell viability counter screen (AID 743225). Further: nearly all actives have a fitted effect of over 50% in size. In a few lines: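 Same-well multiplex: following 16 h treatment of HEK 293T cells carrying a UAS-driven beta-lactamase reporter with compound and agonist (3 nM final), and a 2 h FRET substrate step, CellTiter-Glo was added and luminescence read after 30 min.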

A short description of experiment [13]: qHTS assay to identify small molecule agonists of the RXR signaling pathway - cell viability counter screen (AID 1159529). In a few lines: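 Counter screen: CellTiter-Glo luminescence. Cells: RXR-alpha-UAS-bla HEK 293T. Medium: 2% charcoal-stripped FBS. Treatment: 16 h, 37 C. Reagent incubation: 30 min, RT.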
The target in experiment [14] is Retinoic acid receptor RXR-alpha (Homo sapiens) (UniProt P19793). Nature of the experiment: qHTS assay to identify small molecule agonists of the RXR signaling pathway (AID 1159527; calls by dose curve; further: nearly all actives have a fitted effect of over 35% in size). In a few lines: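 Compounds in DMSO were added to RXR-alpha-UAS-bla HEK 293T cells kept in 2% charcoal-stripped serum, and incubated 16 hr at 37 C with 5% CO2. Reporter signal came from a 2 hr B/G FRET substrate step.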
Chain of Retinoic acid receptor RXR-alpha (Homo sapiens) (P19793 whole entry, looked up): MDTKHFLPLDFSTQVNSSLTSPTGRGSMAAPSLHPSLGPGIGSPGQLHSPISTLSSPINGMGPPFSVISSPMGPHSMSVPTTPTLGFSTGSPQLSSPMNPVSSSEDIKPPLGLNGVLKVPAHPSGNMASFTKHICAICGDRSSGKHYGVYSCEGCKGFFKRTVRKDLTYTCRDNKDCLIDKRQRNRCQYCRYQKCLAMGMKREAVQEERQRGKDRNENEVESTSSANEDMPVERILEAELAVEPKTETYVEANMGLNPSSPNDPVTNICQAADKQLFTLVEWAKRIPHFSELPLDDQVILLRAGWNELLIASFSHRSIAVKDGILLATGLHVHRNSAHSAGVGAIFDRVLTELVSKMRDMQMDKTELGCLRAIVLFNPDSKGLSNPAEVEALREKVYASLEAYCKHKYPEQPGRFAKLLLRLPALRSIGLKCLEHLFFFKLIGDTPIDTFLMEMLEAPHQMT

Experiment [15] in a line: qHTS assay to identify small molecule antagonists of the retinoid-related orphan receptor gamma (ROR-gamma) signaling pathway - cell viability counter screen (AID 1159520). Further: nearly all actives have a fitted effect of over 50% in size. In a few lines:
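Tet-on ROR gamma CHO cells (1,000/well) were plated 4 hr, given compounds in DMSO for 2 hr at 37 C, then induced with 1 uM final doxycycline for 16 hr. Viability was read as ATP by CellTiter-Glo luminescence after 30 min.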

Experiment [16] can be described thus: qHTS assay to identify small molecule antagonists of the estrogen related receptor (ERR) signaling pathway (AID 1224819). In a few lines:
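Compounds dissolved in DMSO were pin-transferred onto ERR cells that had been plated 6 h earlier, and cells were then incubated 18 h at 37 C; signal was luciferase luminescence via One-Glo.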

Experiment [17] can be described thus: qHTS assay to identify small molecule agonists of the estrogen related receptor (ERR) signaling pathway (AID 1224820). In a few lines:
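ERR reporter cells (NTP line) plated 2,000/well, incubated 6 h at 37 C/5% CO2, then pinned with compounds in DMSO and held 18 h at 37 C. One-Glo added; luminescence read after 30 min at room temperature.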

For experiment [18], the system named is estrogen-related receptor alpha (ERRalpha) with PGC-1alpha coactivator, human. In words: qHTS assay to identify small molecule antagonists of the estrogen related receptor signaling pathway with the pleiotropic PPARgamma coactivator (PGC) (AID 1224821; calls by dose curve). In a few lines: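 Cells engineered for PGC/ERR signalling (line from NTP) were plated 6 h at 37 C/5% CO2, then exposed to DMSO-dissolved compound for 18 h at 37 C. Luciferase activity was read by One-Glo luminescence after 30 min at room temperature.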

The nature of experiment [19]: qHTS assay to identify small molecule antagonists of the estrogen related receptor (ERR) signaling pathway - cell viability counter screen (AID 1224818).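 Further: series mostly up to about 46 µM; viability measured after 17.5 h of compound exposure.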 In a few lines:
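Cells carrying the ERR pathway reporter were seeded and incubated for 6 hours before compound addition. After a 17.5-hour exposure at 37 C, live-cell protease activity was measured by CellTiter-Fluor fluorescence following 30 minutes of incubation.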

A short description of experiment [20]: qHTS assay to identify small molecule antagonists of the estrogen related receptor signaling pathway with the pleiotropic PPARgamma coactivator (PGC) cell viability counter screen (AID 1224822; further: series mostly up to about 46 µM). In a few lines: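 Seed PGC/ERR cells (2,000/well); incubate 6 h at 37 C/5% CO2; pin-transfer compounds in DMSO; incubate 17.5 h at 37 C; add CellTiter-Fluor; after 30 min read fluorescence.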

Results filed as inconclusive are left out. Unmarked numbers belong to inactive results. The source made the active and inactive calls. Unless noted, the call rests on the fitted dose curve; in most records, active means well fitted curve in the direction sought with a large enough effect in the repeat runs; inconclusive means weak or mixed curves; inactive means no such curve, though single readings can be large; an effect the other way counts as inactive or inconclusive.

On to `CC(C)(C)CC(C)(C)c1ccc(OCCO)cc1`, for which the Potency is 38.7 µM (active) in experiment [1] and 19.2 µM (active) in [6]. For the same molecule, the molecule was called inactive in [2], in experiment [3], in [4], in [5], in [7] and in experiment [8]. Further, the Potency entry in experiment [9], in [10] and in experiment [11] was “inactive” throughout.

In the case of `CC(C)(CCl)c1ccccc1`, the Potency result in [12], in experiment [6], in [13] and in experiment [10] was “inactive” in each case. In addition, the outcome in experiment [2], in experiment [3], in experiment [4], in experiment [5], in experiment [7] and in experiment [8] was inactive.

In the case of `CC1(C)C(=O)N(Br)C(=O)N1Cl`, the Potency result in [1], in experiment [12], in experiment [14], in experiment [13], in experiment [9] and in experiment [10] was “inactive” each time. For the same molecule, the Potency result in [11] is “inactive”. Also, the molecule was called inactive in experiment [2], in [3], in [4], in experiment [5] and in experiment [7].

Take `C[Si](NC1CCCCC1)(NC1CCCCC1)NC1CCCCC1`: the Potency entry in [1], in experiment [12], in experiment [15], in experiment [9] and in experiment [10] was “inactive” in each case. Besides, the call in [2], in experiment [3], in [4], in [5] and in experiment [8] was inactive.

Consider `CCCCCCOC(=O)C(C)C`, for which the Potency result in experiment [1], in experiment [12], in experiment [6], in [13], in experiment [9] and in experiment [10] was “inactive” each time. In addition, the result in experiment [2], in [3], in [4], in experiment [5], in experiment [7] and in experiment [8] was inactive.

As to `COCCOC(=O)C1=C(C)NC(C)=C(C(=O)OC/C=C/c2ccccc2)C1c1cccc([N+](=O)[O-])c1` (stereo unspecified), the Potency entry in experiment [1] and in [13] was “inactive” in each case. In addition, the molecule was classed as inactive in experiment [2], in [3], in [4], in experiment [5], in [7] and in [17]. Also, the figures for the Potency in experiment [16] and in [18] were 11.9 µM (active) and 17.4 µM (active), respectively.

As to `O=C(OCCOCCO)c1ccccc1Nc1cccc(C(F)(F)F)c1`, the Potency result in [1], in experiment [13], in experiment [9], in experiment [10] and in [11] was “inactive” each time. The call in experiment [2], in experiment [3], in experiment [4], in experiment [5], in experiment [7] and in experiment [8] was inactive.

As for `O=C(O)c1cccnc1C(=O)O`, the Potency result in experiment [1], in experiment [12], in experiment [15], in experiment [6], in [14] and in [13] was “inactive” each time. Besides, the Potency entry in experiment [9] and in [10] was “inactive” each time. The call in experiment [2], in experiment [3], in experiment [4], in experiment [7], in experiment [8] and in experiment [19] was inactive. The molecule was classed as inactive in [20].

With `COc1cc2[nH]c(=O)[nH]c(=O)c2cc1OC`, the Potency entry in [1], in experiment [15], in experiment [6], in experiment [14], in experiment [13] and in experiment [9] was “inactive” in each case. In addition, the Potency result in [10] and in experiment [11] was “inactive” in each case. For the same molecule, the outcome in [2], in experiment [3], in experiment [4], in experiment [7] and in experiment [8] was inactive.

With `Cc1c(C(=O)NN2CCCCC2)nn(-c2ccc(Cl)cc2Cl)c1-c1ccc(Cl)cc1`, the molecule was classed as inactive in [2], in experiment [3], in experiment [4], in experiment [5], in experiment [7] and in experiment [8]. In addition, in [9], the Potency result was “inactive”.
